# Bioassay records from PubChem BioAssay.
# Compounds with a hit are over-represented: about 5.5% of the library has one in this group of screens.
# Mito fusion yeast: qHTS Assay for Small Molecule Inhibitors of Mitochondrial Division or Activators of Mitochondrial Fusion. S. cerevisiae fusion-defective mutant growth rescue, CellTiterGlo 48 h. Potency, µM (titrated, usually from 46.1 µM), usual class: activators. 0.23% of 320,000 active. AID 485298, 2010; note: nearly all actives have a fitted effect of over 45% in size
#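 Compounds are tested for their ability to restore growth of mitochondrial fusion-defective yeast strains at non-permissive 37C in YPEG medium over 48 hours. Viability is quantified by luciferase luminescence.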
# a7 integrin act: qHTS for Activators of Integrin-Mediated Alleviation for Muscular Dystrophy | alpha7betagal myoblasts, beta-gal FDG fluorescence, 48 h | Potency, µM (top dose mostly 38.3 µM), actives largely listed as activators | 0.064% of 350,000 active | AID 624291, 2012; note: nearly all actives have a fitted effect of over 60% in size
#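 alpha7betagal+/- myoblasts (passage 13, 250/well) treated 48 h at 37C with compounds at 1:260 dilution of DMSO stock. Lysed, then beta-galactosidase activity read as FDG fluorescence (ex 480/em 540) after 30 min, with pre-read for autofluorescence.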
# BCR signal inh: qHTS Assay to Find Inhibitors of Chronic Active B-Cell Receptor Signaling | Potency, µM (top dose mostly 46.1 µM), actives largely listed as inhibitors | AID 493014, 2011 | 0.05% of 340,000 active | ABC-DLBCL IkBa-CBG/CBR reporter, luminescence ratio, 4 h; active = well fitted inhibition curve with a large enough effect in the signal ratio, with a control signal flat, not every such curve was filed as active; inconclusive = small, poorly fitted or top-dose-only effect, or effect the other way, or a change in a side signal; the % refers to the signal ratio
#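 Concentration-response series (up to 46 uM) were applied to TMD8 dual-reporter cells for 4 h at 37C with doxycycline. Green/red ratio, after filter-overlap correction, defined %Activity; red signal alone was normalised to basal cells and zero luminescence.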
# RORgamma inh: qHTS for inhibitors of ROR gamma transcriptional activity. Nuclear receptor ROR-gamma (Mus musculus), P51450. Drosophila S2 Gal4-RORgamma UAS-luciferase reporter, 20 h. Potency, µM (titrated, usually from 53.6 µM), usual class: inhibitors. 5.4% of 310,000 active; note: nearly all actives have a fitted effect of over 60% in size
# Target sequence (P51450 whole entry, looked up, the tested form may be a part): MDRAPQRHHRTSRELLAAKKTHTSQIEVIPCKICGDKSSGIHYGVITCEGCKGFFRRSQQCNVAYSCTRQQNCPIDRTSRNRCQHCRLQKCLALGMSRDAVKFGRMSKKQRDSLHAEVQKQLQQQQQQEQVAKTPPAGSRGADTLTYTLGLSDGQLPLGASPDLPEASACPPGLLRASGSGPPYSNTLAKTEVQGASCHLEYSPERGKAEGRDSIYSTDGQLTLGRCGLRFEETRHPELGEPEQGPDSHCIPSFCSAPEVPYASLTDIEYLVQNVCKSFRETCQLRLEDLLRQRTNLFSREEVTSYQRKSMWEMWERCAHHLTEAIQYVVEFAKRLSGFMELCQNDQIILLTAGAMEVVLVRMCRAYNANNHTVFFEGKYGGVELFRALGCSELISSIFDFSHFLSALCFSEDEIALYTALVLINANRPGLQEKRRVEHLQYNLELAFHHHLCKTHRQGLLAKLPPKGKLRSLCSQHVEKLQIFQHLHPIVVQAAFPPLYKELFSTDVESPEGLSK
#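 Read-out: Photinus luciferase luminescence; inhibitors lower reporter signal. Insect Schneider cells with Gal4-ROR gamma fusion under metallothionein promoter, UAS reporter; 700 uM final copper sulfate induction, 20 hr, ambient temperature.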
# uPA surface inh: qHTS for Inhibitors of Cell Surface uPA Generation. cell surface uPA generation assay, qHTS. Potency, µM (titrated, usually from 38.3 µM), most hits filed as inhibitors. 0.31% of 330,000 active. AID 540303, 2011; active = well fitted inhibition curve with a large enough effect; inconclusive = small, poorly fitted or top-dose-only effect; inactive = no such curve, though single readings can be large or run the other way; tested in mouse RAW 264.7 cells; note: nearly all actives have a fitted effect of over 55% in size
# Gal4-VP16 FLuc: VP16 counterscreen qHTS for inhibitors of ROR gamma transcriptional activity; Potency, µM (top dose mostly 53.6 µM), most hits filed as inhibitors; Drosophila S2 Gal4-VP16 UAS-luciferase, luminescence, 20 h; 3.5% of 310,000 active;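 note: Gal4-VP16 expression switched on by copper sulfate through the metallothionein promoter; nearly all actives have a fitted effect of over 50% in size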
# A number is an active result; – = inactive; ? = inconclusive; · = no result given; [ ] = remark or other dose. Unless noted, calls come from the whole dose curve; as a rule, active = well fitted curve in the direction sought with a large enough effect; inconclusive = small, poorly fitted or top-dose-only effect, or another doubt; inactive = no such curve, though single readings can be large; an effect the other way counts as inactive or inconclusive.
SMILES,Mito fusion yeast,a7 integrin act,BCR signal inh,RORgamma inh,uPA surface inh,Gal4-VP16 FLuc
Cc1cc(C(=O)N/N=C/c2cccn2C)no1,–,–,?,–,–,–
CCOC(=O)c1c(C)[nH]c(C)c1S(=O)(=O)N1CCCC(C(=O)N2CCN(c3ccccc3F)CC2)C1 (centres undefined),·,·,–,·,·,·
COc1ccc(OC)c(N/C(=N/C(=S)Nc2ccccc2)Nc2nc(C)cc(C)n2)c1,–,–,–,?,–,0.708µM
COC(=O)c1cnn(-c2ccc(F)cc2F)c1/C=N/NC(N)=S,–,–,?,–,–,–
O=C1C2=CC[C@H]3C(=O)N(Cc4ccccc4)C(=O)[C@@H]3[C@@H]2[C@H](O)[C@@H]2O[C@H]12,·,·,·,2.2µM,·,?
O=C(/C=C/c1cccc2ccccc12)c1ccncc1,–,–,?,–,–,8.9µM
CCn1c(SCC(=O)Nc2ccc(-c3nc4ccc(C)cc4s3)cc2)nnc1-c1ccccc1,–,·,?,11µM,·,18µM
CS(=O)(=O)N1CCC(C(=O)Nc2ccccc2)CC1,–,–,?,–,–,–
Cc1ccc(OCc2nnc(SCC(=O)Nc3cc(C)on3)n2C)cc1,–,–,–,–,·,–
O=C(Nc1ccc(F)cc1)Nc1cc(OCC(F)(F)F)cc(OCC(F)(F)F)c1,–,–,?,?,?,6.3µM
COc1ccc(NC(=S)Nc2cccc3cnccc23)cc1,–,–,–,–,–,–
CCN(CC)C(=S)NC(=O)c1ccc(Cl)cc1Cl,–,–,–,0.79µM,–,1.6µM
Cc1cccc2c1N(CCOc1ccc(C(C)(C)C)cc1)C(=O)C2=O,–,–,–,–,–,?
COc1ccc(C)cc1NC(=O)n1ncc2c(C)cccc21,–,–,–,–,–,–
Cc1ccc(S(=O)(=O)N(C)C)cc1NC(=S)N(CCC#N)Cc1cccnc1,7.08µM,–,–,–,–,?
C/C(CC(=O)NC12CC3CC(CC(C3)C1)C2)=N\NC(=O)c1cnccn1,–,–,?,13µM,–,?
CC(C)CCNC(=O)CN(Cc1ccc(F)cc1)C(=O)CCC(=O)Nc1ccccn1,–,–,–,–,–,–
CC(C)Oc1ccccc1OCCCOc1cccc2cccnc12,–,–,–,14.1µM,–,–
CC1(C)Cc2nc3sc4c(SCC(=O)O)ncnc4c3cc2CO1,–,–,–,8.9µM,2.2µM,14µM
CC(=O)Nc1ccc(-c2csc(NNC(=O)c3ccc(C)cc3)n2)cc1,–,–,–,–,–,–[10 µM]
CCCn1nnc(NC(=O)/C=C/c2ccc(C(C)C)cc2)n1,–,–,–,?,–,?
CN(Cc1ccco1)c1ncncc1-c1ccccc1Cl,·,·,·,–,·,–
Fc1cccc(CCN2C(=S)NC[C@@H]2Cc2ccccc2)c1,–,–,–,2.2µM,–,7.1µM
Cc1nnsc1C(=O)NC1CCCc2c1cnn2-c1ccc(F)cc1F (centres undefined),–,–,–,?,–,7.1µM
CO/N=C(\C(=O)N[C@@H]1C(=O)N2C(C(=O)[O-])=C(C[n+]3cccc4c3CCC4)CS[C@H]12)c1csc(N)n1,·,·,·,–,·,–
SMILES,Mito fusion yeast,a7 integrin act,BCR signal inh,RORgamma inh,uPA surface inh,Gal4-VP16 FLuc
O=C(COC(=O)Cn1cnc2ccccc21)Nc1ccc2c(c1)C(=O)c1ccccc1C2=O,–,?,?,–[10 µM],11µM,–
C(=N\Nc1nc2ccccc2s1)/c1cccs1,–,–,?,1.3µM,–,3.2µM
CC(C)c1ccc(NC(=S)NCCc2c[nH]c3ccccc23)cc1,–,–,–,10µM,–,?
O=C(COn1nnc2ccc(C(F)(F)F)cc21)Nc1nnc(-c2ccccc2)o1,–,–,–,7.08µM,–,4.47µM
COc1ccc(-c2ccc3c(c2)S(=O)(=O)c2cccc(C(=O)N4CCN(C5CCCCC5)CC4)c2C3=O)cc1OC,·,–,–,·,3.2µM,·
COC(=O)C1=C(C)N(Cc2ccccc2)C(=NCc2ccc(OC)cc2)N[C@H]1c1ccc(Br)cc1,–,·,–,–,·,–
Nc1ncn(C2C[C@H](O)[C@@H](CO)O2)c(=O)n1 (some centres undefined),·,·,·,–[10 µM],·,–
Nc1ccc(C(=O)c2cccs2)cc1[N+](=O)[O-],–,–,?,–,–,–
C/C(=N\N1C(=O)c2ccccc2NC1c1ccco1)c1ccccc1O (centres undefined),–,–,?,0.355µM,7.94µM,2.24µM
CSc1cccc(NC(=S)N(Cc2ccc(C)cc2)Cc2cccnc2)c1,–,–,?,5.01µM,–,?
Cc1ccccc1C(=O)NCC(=O)NNC(=S)NC(=O)c1ccccc1,–,–,–,?,–,–
CC(C)(C)c1cc2cccnc2n1Cc1cccc(Cl)c1,–,–,?,2.2µM,–,–[0.365 µM]
CCSc1ccccc1C(=O)N1CCN(c2nc3ccccc3s2)CC1,·,·,–,·,·,·
CCNC(=S)N/N=C(\C)c1cc2ccccc2o1,–,–,–,3.5µM,–,7.9µM
NNC(=S)NCc1ccco1,–,?,?,7.1µM,–,?
Cc1cccc(NC(=S)Nc2cccc3ccccc23)c1,–,–,–,7.1µM,–,8.9µM
CC1CCN(c2ncnc3c2cnn3-c2ccc(F)cc2)CC1,·,·,–,·,·,·
CN(C)c1cc(-c2ccccc2)nc(-c2ccccc2)n1,–,–,–,–,–,–
COc1cc(CCCN2CCNC[C@@H]2Cc2ccc(O)cc2)cc(OC)c1OC,–,–,–,·,–,·
CCc1ccc(NC(=O)C2(c3cccs3)CCOCC2)cc1,·,·,–,·,·,·
COc1ccccc1-n1c(-c2cccnc2)n[nH]c1=S,–,?,–,–[0.365 µM],–,·
COC(=O)c1ccc2c(=O)n(Cc3ccc(C(=O)NCCCN4CCOCC4)cc3)c(=S)[nH]c2c1,–,–,?,–,–,–
CSCC[C@H](NC(=O)c1ccco1)c1nnc2ccccn12,–,–,–,–,–,–
O=C(NNC(=O)c1cc2ccccc2cc1O)c1cccs1,–,–,?,20µM,–,?
CN1CCN(NC(=O)CN2C(=O)/C(=C/c3ccccc3F)SC2=S)CC1,–,·,–,0.224µM,·,–
O=C(COC(=O)c1c(Cl)ccc(Cl)c1Cl)NCC1CCCO1 (centres undefined),·,–,–,·,–,·
